Shown are actives, neighbours in structure and some others; about 6.7% of the full set was active somewhere.
Pf Dd2 growth: blocks growth of Plasmodium falciparum Dd2 parasites; P. falciparum Dd2 growth, SYBR Green, 72 h; stronger effect = lower value; activity change, % at 10 µM; 2.3% of 94,000 active; in the data active = activity change below about -80%; inconclusive = no clear call, values can overlap the other calls
T cruzi growth-1: blocks T. cruzi growth in NIH3T3 culture. T. cruzi beta-gal in NIH3T3, GalScreen luminescence, 90 h. 5.9% of 77,000 active. AID 624255. inhibition, % at 8.34 µM;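 active = mean inhibition above about 93%, with at least 55% of replicates each passing it, limit read from the data, passing the limit was not always enough; inconclusive = only one of those two conditions holds; inactive = neither condition holds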
C diff growth: C. difficile growth inhibition. Clostridium difficile clinical isolate growth, OD600, 24 h; stronger effect = lower value. growth activity, negative = inhibition, % at 16 µg/mL (by protocol). 0.25% of 86,000 active;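 active = mean growth activity at or below -80% and every replicate also at or below -80%; inconclusive = mean at or below -80% but some replicate above -80%; inactive = mean growth activity above -80%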;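 note: 0% = DMSO wells and -100% = levofloxacin 16 µg/mL wells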
T cruzi growth-2: Trypanosoma cruzi proliferation inhibition. shares compounds with T cruzi growth-1. T. cruzi beta-gal in NIH3T3, GalScreen luminescence, 90 h. inhibition, % at 8.35 µM. 72% of 5,600 active;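 active = mean replicate inhibition above about 95% and at least 55% of replicates individually reaching it, limit read from the data; inconclusive = only one of the two criteria is met; inactive = neither criterion is met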
T cruzi growth-3: Trypanosoma cruzi proliferation inhibition; T. cruzi beta-gal in NIH3T3, GalScreen luminescence, 90 h; AID 651740; inhibition, % at 2.09 µM; shares compounds with T cruzi growth-1; 21% of 5,600 active;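 active = mean inhibition above about 95%, with at least 55% of replicates also reaching it, limit read from the data; inconclusive = meets just one of the two conditions; inactive = meets neither condition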;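 note: plate controls were neutral control median for no effect and positive control median for full effect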
3T3 cytotox: cytotoxicity in mouse NIH/3T3 fibroblasts; NIH/3T3 viability, CellTiter-Glo ATP luminescence, 90 h; cytotoxicity (signal decrease), % at 8.35 µM; AID 651742; 14% of 5,600 active; shares compounds with T cruzi growth-1;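 active = mean signal decrease across replicates above about 35% based on untreated-well scatter, with enough replicates individually passing, limit read from the data; inconclusive = no rule stated though some were filed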;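 note: 0% = median of neutral control wells and 100% = median of positive control wells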
3T3 cytotox 2: NIH/3T3 (mouse) viability loss; NIH/3T3 viability, CellTiter-Glo ATP luminescence, 90 h; AID 651744; inhibition, % at 24.9 µM; shares compounds with T cruzi growth-1; 56% of 5,600 active;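 active = mean loss of cell viability signal at or above a set limit, and enough replicates individually reaching it; inconclusive = meets only the mean limit or only the replicate share; inactive = meets neither condition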;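 note: 0% = median of neutral control wells and 100% = median of positive control wells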
* marks the source's active call; other numbers are inactive results; ? = inconclusive; · = no result given.

SMILES	Pf Dd2 growth	T cruzi growth-1	C diff growth	T cruzi growth-2	T cruzi growth-3	3T3 cytotox	3T3 cytotox 2
C[C@@H]1CN([C@H](C)CO)S(=O)(=O)c2ccc(C#Cc3ccccc3)cc2O[C@@H]1CN(C)S(=O)(=O)c1ccccc1F	-77.4	122.4*	-0.6	104.8*	105.7*	25.0	52.1*
CN1C(=O)c2cc(NC(=O)c3ccc(F)cc3)ccc2OC[C@@H]2O[C@@H](CC(=O)NCC3CCCCC3)CC[C@@H]21	-3.3	58.2	0.5	·	·	·	·
CC(=O)N1[C@H](CO)[C@H]2c3ccccc3N(S(=O)(=O)c3ccc(F)cc3)C[C@H]21	1.3	7.6	0.3	·	·	·	·
O=C(C[C@@H]1CC[C@H]2[C@@H](COC[C@H](O)CN2Cc2ccc(Cl)cc2)O1)Nc1nccs1	-29.8	19.6	0.5	·	·	·	·
C[C@H](CO)N1C[C@H](C)[C@@H](CN(C)S(=O)(=O)c2ccccc2F)Oc2cc(C#Cc3ccccc3)ccc2S1(=O)=O	-74.1	123.3*	3.3	107.2*	116.1*	2.6	?
CC(C)c1cn(CC[C@@H]2CC[C@@H](NC(=O)Nc3cc(Cl)cc(Cl)c3)[C@H](CO)O2)nn1	9.8	-4.1	·	·	·	·	·
CCCC#Cc1ccc2c(c1)O[C@@H](CN(C)Cc1ccncc1)[C@@H](C)CN([C@H](C)CO)S2(=O)=O	-27.3	113.8*	6.4	104.8*	90.0	31.5	-1.7
C[C@@H]1CN([C@@H](C)CO)S(=O)(=O)c2ccc(C#Cc3cccc(F)c3)cc2O[C@@H]1CN(C)S(=O)(=O)c1cn(C)cn1	-17.4	94.3	-2.7	·	·	·	·
CO[C@@H]1CN(C)C(=O)c2cc(NC(=O)c3ccccc3)ccc2OC[C@H](C)N(C(=O)C2CC2)C[C@H]1C	-12.5	18.6	·	·	·	·	·
COc1ccc2c3c([nH]c2c1)[C@@H](CO)N(C(C)=O)CC31CCN(Cc2cc(-c3ccccc3)on2)CC1	-66.5	·	-3.0	·	·	·	·
CN(C)C(=O)c1ccc(-c2ccc([C@@H]3[C@H](CO)N4CCCCN(CCC(F)(F)F)C[C@@H]34)cc2)cc1	-20.9	67.7	4.3	·	·	·	·
C[C@H]1CN([C@@H](C)CO)S(=O)(=O)c2ccc(/C=C/c3ccccc3)cc2O[C@H]1CN(C)Cc1cncnc1	-48.5	102.5*	-2.1	95.1*	78.5	56.6*	46.2*
C[C@H]1CN([C@@H](C)CO)C(=O)c2cccc(NS(=O)(=O)c3ccc(Cl)cc3)c2O[C@@H]1CN(C)C(=O)Nc1ccc2c(c1)OCO2	-7.5	-5.5	5.6	·	·	·	·
C[C@@H]1CN([C@H](C)CO)S(=O)(=O)c2ccc(C3=CCCC3)cc2O[C@@H]1CN(C)S(=O)(=O)c1ccc(F)cc1	-22.9	121.8*	-1.2	109.6*	40.3	19.6	32.5*
Cc1noc(C)c1NC(=O)Nc1ccc2c(c1)C(=O)N([C@@H](C)CO)C[C@H](C)[C@H](CN(C)S(=O)(=O)c1cn(C)cn1)O2	16.0	49.0	-6.4	·	·	·	·
N#C[C@@H]1[C@@H](c2ccc(C#Cc3cccc(F)c3)cc2)[C@@H](CO)N1C(=O)C1CC1	-7.7	88.9	11.3	·	·	·	·
COc1ccc2c3c(n(C)c2c1)[C@H](CO)N(Cc1ccccc1OC)CC31CCN(C)CC1	-41.7	·	1.8	·	·	·	·
C[C@@H]1CN([C@@H](C)CO)C(=O)c2cc(NC(=O)C3CCCCC3)ccc2O[C@@H](C)CCCCO[C@@H]1CN(C)Cc1ccc(C(F)(F)F)cc1	-13.0	?	5.7	104.4*	105.4*	1.8	6.6
O=C(C[C@H]1C[C@@H]2c3cc(NC(=O)C4CCOCC4)ccc3O[C@@H]2[C@H](CO)O1)NCCN1CCCCC1	-0.1	170.7*	-7.6	74.9	10.4	12.6	-0.8
N#C[C@H]1[C@H](c2ccc(-c3ccccc3)cc2)[C@H](CO)N1C(=O)Cc1ccncc1	-80.0	102.2*	3.5	109.8*	40.1	-4.4	?
O=C(C1CCCC1)N1C[C@H]2[C@@H](c3ccccc31)[C@H](CO)N2C(=O)c1cccnc1	-2.8	30.7	6.4	·	·	·	·
C[C@H](CO)N1C[C@H](C)[C@@H](CN(C)C(=O)Cc2ccncc2)Oc2ncc(C#Cc3ccccc3F)cc2C1=O	-77.5	?	-0.1	111.6*	63.2	18.1	?
C[C@H]1CN([C@@H](C)CO)C(=O)c2cc(C3=CCCC3)cnc2O[C@H]1CN(C)C(=O)Nc1ccc(C(F)(F)F)cc1	-34.9	52.2	16.7	·	·	·	·

From PubChem BioAssay
